Compounds without any hit were thinned out: in the full panel of roughly 83,000, 20% have a hit.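 Treatment: one concentration, 48 hours, 96-well format. Scoring: percent growth, with anything below 10 considered active.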 A number with no mark means an inactive call. Calls of active or inactive are those of the source.

Data on 40 compounds can be found in PubChem BioAssay (NCI).

The first assay has as its system UACC-257 melanoma. The experiment in a line: NCI-60 one-dose screen, 48 h (100 = growth as untreated, 0 = no growth, -100 = all killed). Particulars: 10 µM.
Turning to `O=C1c2ccccc2C(=O)c2c1ccc(C(Br)Br)c2[N+](=O)[O-]`, the growth was 95.2%.

Turning to `COc1ccc(NC(=O)C2CC3C=CC2C3)c([N+](=O)[O-])c1` (stereo not drawn), the growth is 98.1%. With `CC[C@@H](C(=O)[C@H](C)[C@H](O)[C@@H](C)[C@H]1O[C@H]([C@@H](CC)C(=O)N(CC)CC)CC[C@H]1C)C1O[C@]2(C=C[C@@H](O)[C@]3(CC[C@@](C)([C@H]4CC[C@](O)(CC)[C@H](C)O4)O3)O2)[C@H](C)C[C@@H]1C` (stereo partly drawn), the growth was 12.4%. With `COc1cc(-c2nn(-c3cccc(NC(=O)NCCNC(=O)c4cccc(C(F)(F)F)c4)c3)cc2-c2ccncc2)ccc1Cl`, the growth was 51%. Same read-out and setting: in the case of `O=C(O)c1cc([N+](=O)[O-])ccc1Oc1ccccc1` it was 96.8%; in that of `CCOC(=O)c1cc(C(=O)c2cc(OC)c(OC)c(OC)c2)n2nc(C)ccc12`, 55.5%.

With `CC[C@@H](C(=O)[C@@H](C)[C@@H](O)[C@H](C)[C@@H]1O[C@@H]([C@@H](CC)C(=O)O)CC[C@@H]1C)C1O[C@]2(C=CC(=O)[C@]3(CC[C@@](C)([C@H]4CC[C@](O)(CC)[C@H](C)O4)O3)O2)[C@H](C)C[C@@H]1C` (stereo partly drawn), the growth was 42.9%. Regarding `Cc1ccc(S(=O)(=O)N(C)CCCCCC(=O)O)cc1`, the growth is 98.2%. Regarding `COc1ccc(C2=Cn3c(CCC(=O)c4nc5ccccc5[nH]4)nnc3SC2)cc1`, the growth was 107%. Same read-out and setting: in the case of `CCCN(CCC)C(=O)[C@H](CC)[C@@H]1CC[C@@H](C)[C@@H]([C@H](C)[C@@H](O)[C@@H](C)C(=O)[C@H](CC)C2O[C@]3(C=C[C@@H](O)[C@]4(CC[C@@](C)([C@H]5CC[C@](O)(CC)[C@H](C)O5)O4)O3)[C@H](C)C[C@@H]2C)O1` (stereo partly drawn) it was 8.4% (active); in that of `OCC1OC(n2cnc3c(NCc4ccco4)ncnc32)C(O)C1O` (stereo not drawn), 86.4%.

Take `CC[C@@H](C(=O)[C@H](C)[C@H](O)[C@@H](C)[C@H]1O[C@H]([C@@H](CC)C(=O)O)CC[C@H]1C)C1O[C@]2(C=C[C@@H](O)[C@]3(CC[C@@](C)([C@H]4CC[C@](O)(CC)[C@H](C)O4)O3)O2)[C@H](C)C[C@@H]1C` (stereo partly drawn): the growth was 35.3%. Consider `O=C(/C=C/c1cccc(B(O)O)c1)c1cccc(B(O)O)c1`, for which the growth was -11% (active). As for `Cc1ccc(Cl)cc1NC(=O)CCl`, the growth is 85.8%. Same read-out and setting: next, `COc1cc(/C=C/c2cc(/C=C/c3ccc(O)c(OC)c3)nc(N)n2)ccc1O`: -1.9% (active). Take `C/C(=N\O)c1ccc(NC(=O)CSc2nnc(-c3ccccc3)n2-c2ccccc2)cc1`: the growth is 94.5%. On the same count and under the same terms, in the case of `O=C(NCCCNS(=O)(=O)c1ccc(Cl)cc1)Nc1ccc(-n2cc(-c3ccncc3)c(-c3ccc(Cl)c(O)c3)n2)cc1` it was 33.7%; in that of `CS(=O)(=O)c1nccc(-c2c(-c3cccc(OCCN4CCOCC4)c3)nc3sccn23)n1`, 110%. Same read-out and setting: in the case of `C=CCSC(CC)(CC)C(=O)NC` it was 92.1%; in that of `CCn1c(SC/C(=N/O)c2ccccc2)nnc1-c1ccccc1`, 104%.

Consider `CCN(CC)CCOc1ccc2c(c1O)C(=O)c1ccccc1C2=O`, for which the growth is 94.7%. With `CS(=O)(=O)c1nccc(-c2c(-c3cccc(O)c3)nc3sccn23)n1`, the growth is 92.9%.

For `CC(=O)[C@H]1CC[C@]2(C)[C@@H]1CC[C@@H]1[C@@]3(C)CC(CCC#N)(CCC#N)C(=O)C(C)(C)[C@@H]3CC[C@]12C`, the growth is 107%.

Take `COc1cc(-c2nn(-c3cccc(NC(=O)CN4CCOCC4)c3)cc2-c2cccnc2)ccc1Cl`: the growth was 93.9%. Consider `CNS(=O)(=O)Oc1ccc(-c2sc3cc(OS(=O)(=O)NC)ccc3c2C(=O)c2ccc(OCCN3CCCCC3)cc2)cc1`, for which the growth is 70%. In the case of `Clc1ccc(/C=C2\CCCC3C2=Nc2ccccc2NC3c2ccc(Cl)cc2)cc1` (stereo not drawn), the growth is 79.9%.

Take `CCOS(=O)(=O)c1c(C(C)C)cc(C(C)C)cc1C(C)C`: the growth is 105%. Turning to `COc1cc(/C=C/c2cc(/C=C/c3ccc(O)c(OC)c3)n(C(=O)Nc3ccccc3Cl)n2)ccc1O`, the growth was 1.28% (active).

The next assay deals with M14 melanoma. Described as above. Particulars: 10 µM.
Regarding `CCN1CCN(CCC(=O)Nc2cccc(-n3cc(-c4ccncc4)c(-c4ccc(Cl)c(OC)c4)n3)c2)CC1`, the growth was -63.4% (active).

On to `O=C1/C=C/[C@@H](O)[C@@H]2C[C@@H](O)C[C@H]2/C=C/CCC[C@H](C(F)(F)F)O1`, for which the growth was 13.4%. The same measure, in the same setting: next, `CC[C@@H](C(=O)[C@@H](C)[C@@H](O)[C@H](C)[C@@H]1O[C@@H]([C@@H](CC)C(=O)N(CC)CC)CC[C@@H]1C)C1O[C@]2(C=CC(=O)[C@]3(CC[C@@](C)([C@H]4CC[C@](O)(CC)[C@H](C)O4)O3)O2)[C@H](C)C[C@@H]1C` (stereo partly drawn): 13.6%. As for `COc1ccc(-c2cc(-c3ccc(Cl)cc3)nc(SCCCCCCC(=O)NO)n2)cc1OC`, the growth was 44.4%. On the same count and under the same terms, in the case of `N#CCc1csc(Cc2ccccc2)n1` it was 101%; in that of `CC(C)(C)OC(=O)CN1CCc2c(sc3ncnc(N/N=C/c4ccccc4Br)c23)C1`, 73.4%. With `CC(CN(C)C)Oc1ccccc1NC1=C(Cl)C(=O)C(Nc2ccccc2OC(C)CN(C)C)=C(Cl)C1=O` (stereo not drawn), the growth is -65% (active). Still for that read-out and setting: next, `Nc1ccn(Cc2nnc(CCC(=O)c3nc4ccccc4[nH]3)o2)c(=O)n1`: 89.8%. Still for that read-out and setting: in the case of `CC(C)(C)OC(=O)CN1CCc2c(sc3ncnc(N/N=C/c4cccc5ccccc45)c23)C1` it was 42.7%; in that of `CCOC(=O)c1cc(C(=O)c2ccc(Cl)cc2)n2ccc(-c3cc[n+](CC(=O)c4ccc(OC)cc4)cc3)cc12`, 56.8%; in that of `NS(=O)(=O)Oc1ccc(NC(=O)C2CCCCCC2)cc1`, 108%.

For `NNC(=O)Oc1c(Cl)cc(Cl)cc1[N+](=O)[O-]`, the growth was 101%.

`O=C1c2ccccc2C(=O)c2c1ccc(C(Br)Br)c2[N+](=O)[O-]`: the growth is 36.6%. On the same count and under the same terms, in the case of `COc1ccc(NC(=O)C2CC3C=CC2C3)c([N+](=O)[O-])c1` (stereo not drawn) it was 130%; in that of `CC[C@@H](C(=O)[C@H](C)[C@H](O)[C@@H](C)[C@H]1O[C@H]([C@@H](CC)C(=O)N(CC)CC)CC[C@H]1C)C1O[C@]2(C=C[C@@H](O)[C@]3(CC[C@@](C)([C@H]4CC[C@](O)(CC)[C@H](C)O4)O3)O2)[C@H](C)C[C@@H]1C` (stereo partly drawn), 11.7%. Still for that read-out and setting: in the case of `COc1cc(-c2nn(-c3cccc(NC(=O)NCCNC(=O)c4cccc(C(F)(F)F)c4)c3)cc2-c2ccncc2)ccc1Cl` it was 15.3%.

Regarding `O=C(O)c1cc([N+](=O)[O-])ccc1Oc1ccccc1`, the growth was 106%. As to `CCOC(=O)c1cc(C(=O)c2cc(OC)c(OC)c(OC)c2)n2nc(C)ccc12`, the growth was 21%. The same measure, in the same setting: in the case of `CC[C@@H](C(=O)[C@@H](C)[C@@H](O)[C@H](C)[C@@H]1O[C@@H]([C@@H](CC)C(=O)O)CC[C@@H]1C)C1O[C@]2(C=CC(=O)[C@]3(CC[C@@](C)([C@H]4CC[C@](O)(CC)[C@H](C)O4)O3)O2)[C@H](C)C[C@@H]1C` (stereo partly drawn) it was 9.56% (active); in that of `Cc1ccc(S(=O)(=O)N(C)CCCCCC(=O)O)cc1`, 95.1%; in that of `COc1ccc(C2=Cn3c(CCC(=O)c4nc5ccccc5[nH]4)nnc3SC2)cc1`, 111%. In the case of `CCCN(CCC)C(=O)[C@H](CC)[C@@H]1CC[C@@H](C)[C@@H]([C@H](C)[C@@H](O)[C@@H](C)C(=O)[C@H](CC)C2O[C@]3(C=C[C@@H](O)[C@]4(CC[C@@](C)([C@H]5CC[C@](O)(CC)[C@H](C)O5)O4)O3)[C@H](C)C[C@@H]2C)O1` (stereo partly drawn), the growth is 13.9%. Take `OCC1OC(n2cnc3c(NCc4ccco4)ncnc32)C(O)C1O` (stereo not drawn): the growth was 31.2%. The same measure, in the same setting: next, `CC[C@@H](C(=O)[C@H](C)[C@H](O)[C@@H](C)[C@H]1O[C@H]([C@@H](CC)C(=O)O)CC[C@H]1C)C1O[C@]2(C=C[C@@H](O)[C@]3(CC[C@@](C)([C@H]4CC[C@](O)(CC)[C@H](C)O4)O3)O2)[C@H](C)C[C@@H]1C` (stereo partly drawn): -38.8% (active); `O=C(/C=C/c1cccc(B(O)O)c1)c1cccc(B(O)O)c1`: -56.3% (active); `Cc1ccc(Cl)cc1NC(=O)CCl`: 62.7%. Same read-out and setting: in the case of `COc1cc(/C=C/c2cc(/C=C/c3ccc(O)c(OC)c3)nc(N)n2)ccc1O` it was -26.1% (active); in that of `C/C(=N\O)c1ccc(NC(=O)CSc2nnc(-c3ccccc3)n2-c2ccccc2)cc1`, 91.8%; in that of `O=C(NCCCNS(=O)(=O)c1ccc(Cl)cc1)Nc1ccc(-n2cc(-c3ccncc3)c(-c3ccc(Cl)c(O)c3)n2)cc1`, 18.1%. Take `CS(=O)(=O)c1nccc(-c2c(-c3cccc(OCCN4CCOCC4)c3)nc3sccn23)n1`: the growth is 113%. On to `C=CCSC(CC)(CC)C(=O)NC`, for which the growth was 103%. As for `CCn1c(SC/C(=N/O)c2ccccc2)nnc1-c1ccccc1`, the growth is 109%. The same measure, in the same setting: next, `CCN(CC)CCOc1ccc2c(c1O)C(=O)c1ccccc1C2=O`: 92%; `CS(=O)(=O)c1nccc(-c2c(-c3cccc(O)c3)nc3sccn23)n1`: 94%. In the case of `CC(=O)[C@H]1CC[C@]2(C)[C@@H]1CC[C@@H]1[C@@]3(C)CC(CCC#N)(CCC#N)C(=O)C(C)(C)[C@@H]3CC[C@]12C`, the growth is 95.9%. Same read-out and setting: in the case of `COc1cc(-c2nn(-c3cccc(NC(=O)CN4CCOCC4)c3)cc2-c2cccnc2)ccc1Cl` it was 61%. For the compound `CNS(=O)(=O)Oc1ccc(-c2sc3cc(OS(=O)(=O)NC)ccc3c2C(=O)c2ccc(OCCN3CCCCC3)cc2)cc1`, the growth is 65.7%. Regarding `Clc1ccc(/C=C2\CCCC3C2=Nc2ccccc2NC3c2ccc(Cl)cc2)cc1` (stereo not drawn), the growth was 29.1%.

Consider `CCOS(=O)(=O)c1c(C(C)C)cc(C(C)C)cc1C(C)C`, for which the growth is 92.8%. Turning to `COc1cc(/C=C/c2cc(/C=C/c3ccc(O)c(OC)c3)n(C(=O)Nc3ccccc3Cl)n2)ccc1O`, the growth is 0.265% (active).
